Source: PubChem BioAssay (The Scripps Research Institute Molecular Screening Center)
PLCb3 inh: PLC-beta3 (human) inhibition, primary screen; Q01970; Purified PLC-beta3, fluorogenic substrate, fluorescence; inhibition, % at 12.2 µM; 0.18% of 370,000 active; AID 720704;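 note: 0% = median of compound wells on plate and 100% = full blocker control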
proKLK7 act: proKLK7 (human) activation, primary screen. P49862. purified proKLK7, EDANS-DABCYL substrate fluorescence; 100% is mature enzyme control, 0% vehicle. activation, % at 7 µM. 0.9% of 370,000 active. AID 652039;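 active = activation above the mean of all tested compounds plus 3 SD, computed per campaign excluding outliers beyond control limits, cut at about 13% in these data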
ADAM10 inh: ADAM10 inhibition, QFRET primary screen; recombinant ADAM10, EDANS/DABCYL FRET peptide cleavage, 3 h; inhibition, % at 7 µM; 0.62% of 370,000 active; AID 720582;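 active = inhibition above a per-campaign cutoff equal to the mean of compounds falling between control-based bounds plus 3 SD, cut at about 20% in these data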;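 note: 0% = DMSO wells while the 100% control is not disclosed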
PLCg1 inh: blocks human PLC-gamma1 enzyme activity; purified PLC-gamma1, fluorogenic substrate, fluorescence; inhibition, % at 12.2 µM; 0.84% of 370,000 active; AID 720700; in the data active = inhibition above about 9.5%
ADAM17 inh: inhibitors of human ADAM17; recombinant ADAM17, EDANS/DABCYL FRET peptide cleavage; inhibition, % at 6.95 µM; AID 720648; 0.83% of 370,000 active; P78536;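 active = inhibition above the mean of compounds lying between control limits plus 3 SD, set per campaign, cut at about 8.5% in these data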;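 note: 0% = DMSO-only wells as the low control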
Target sequence (P78536 215-824 limits assumed): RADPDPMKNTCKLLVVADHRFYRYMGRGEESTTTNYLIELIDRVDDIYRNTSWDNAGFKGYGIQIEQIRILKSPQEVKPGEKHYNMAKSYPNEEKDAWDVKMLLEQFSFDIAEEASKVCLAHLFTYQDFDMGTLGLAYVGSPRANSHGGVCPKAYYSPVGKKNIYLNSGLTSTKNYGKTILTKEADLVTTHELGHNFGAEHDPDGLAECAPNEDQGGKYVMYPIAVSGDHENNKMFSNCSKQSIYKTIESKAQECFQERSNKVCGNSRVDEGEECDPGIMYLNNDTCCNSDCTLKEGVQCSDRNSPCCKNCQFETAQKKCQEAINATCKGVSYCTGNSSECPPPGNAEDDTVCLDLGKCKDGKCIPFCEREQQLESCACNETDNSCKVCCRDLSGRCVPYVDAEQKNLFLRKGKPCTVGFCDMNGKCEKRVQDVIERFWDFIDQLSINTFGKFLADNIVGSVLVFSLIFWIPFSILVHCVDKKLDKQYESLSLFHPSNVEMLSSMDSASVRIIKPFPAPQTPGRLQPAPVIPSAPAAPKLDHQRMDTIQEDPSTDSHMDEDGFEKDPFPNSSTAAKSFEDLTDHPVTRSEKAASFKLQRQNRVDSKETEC
PLCg1 ctr: counter-screen for PLC-beta3 inhibitors: inhibitors of human PLC-gamma1; shares compounds with PLCg1 inh; purified PLC-gamma1, fluorogenic substrate, fluorescence; inhibition, % at 12.3 µM; 3.1% of 3,300 active; AID 743258; in the data active = inhibition above about 9.5%
PLCb3 confirm: human PLC-beta3 inhibition, confirmation. shares compounds with PLCg1 inh. purified PLC-beta3, fluorogenic substrate fluorescence. inhibition, % at 12.3 µM. 1% of 3,300 active. AID 743261
Active calls of the source: *; i = inactive; . = no result given. This is a sample that favours compounds with a hit; in the whole collection about 2.9% have one here. Cut-off read from the data, not from the text of the source, unless noted: active = inhibition above about 11%; inactive = the rest.

SMILES	PLCb3 inh	proKLK7 act	ADAM10 inh	PLCg1 inh	ADAM17 inh	PLCg1 ctr	PLCb3 confirm
CCCCN(CCCC)C(=S)N/N=C/c1c(C)[nH]n(-c2ccccc2)c1=O	4.8	0.3	-4.6	9.9*	2.5	-9.5	-21.3
Cc1ccc(CNC(=O)CN(c2cccc([N+](=O)[O-])c2)S(C)(=O)=O)cc1	3.0	-0.1	11.1	10.8*	4.8	-2.0	-3.3
O=C(CN(c1ccccc1Cl)S(=O)(=O)c1ccccc1)NC1CC2CCC1C2 (stereo not drawn)	14.0*	0.5	-9.0	5.6	7.9	-2.8	-50.7
Cc1ccc(OC(=O)C2CCN(C(=O)c3ccccc3C)CC2)c(Br)c1	-0.3	0.6	-10.7	10.8*	7.2	-3.6	-5.2
COC(=O)[C@]12CCCCC=C1N(Cc1ccc(Cl)cc1Cl)C(=O)[C@H](CC(=O)NCCCCc1ccccc1)C2	0.3	0.5	6.1	5.8	2.3	.	.
CCOC(=O)c1[nH]c2c(c1C)C(=O)CC(c1ccc(F)cc1)C2 (stereo not drawn)	2.0	1.1	-3.8	3.4	0.3	.	.
O=C(CC1SC(=NC2CCCCC2)NC1=O)Nc1ccccc1 (stereo not drawn)	2.9	-0.7	-0.1	11.1*	3.3	-4.6	-23.6
CCOC(=O)[C@]12CCCC=C1N(Cc1ccc(Cl)cc1Cl)C(=O)[C@H](CC(=O)N1CCC(c3ccccc3)CC1)C2	1.4	0.6	0.5	1.6	2.0	.	.
C[C@H]1[C@@H](OC(=O)NCc2ccc(C(F)(F)F)cc2)CC[C@@]23CCCN2C(=O)CCC[C@@H]13	2.5	.	5.5	2.2	1.1	.	.
CCCCNC(=O)C1(C)CCN1C(=O)c1cccnc1Oc1ccccc1 (stereo not drawn)	-2.9	0.0	-17.5	1.0	-4.1	.	.
O=C(OCc1ccccc1)[C@H](Cc1ccccc1)NC(=O)[C@@H]1CC=C[C@@H]2CCN(Cc3ccc(Cl)cc3)C(=O)[C@@H]21	-1.0	.	13.9	0.1	1.1	.	.
Nc1nc(-c2ccco2)nn1C(=O)c1ccc(Cl)cc1	4.6	-0.4	10.4	9.8*	4.6	-6.3	-9.1
Cc1ccc(-c2csc(N(CC3CCCO3)C(=O)c3ccco3)n2)cc1 (stereo not drawn)	3.9	0.1	-9.2	11.3*	2.8	-12.1	-6.4
Cc1ccc(-n2nc3ccc(N)cc3n2)cc1Cl	i	-48.9	-185.9	i	-70.9	.	.
O=C(O)C(C(=O)O)=C1C2CC3CC(C2)CC1C3	1.0	0.2	11.7	10.6*	-1.1	-1.6	-5.5
Cc1cc(C(=O)O)c(CCCN)s1	11.6*	0.4	-0.3	5.9	0.7	-2.2	1.1
COc1ccc(C(CC(=O)c2ccc3c(c2)OCO3)C(=O)O)cc1OC (stereo not drawn)	-3.7	0.5	-12.1	-2.7	-1.6	.	.
CCCCNC(=S)NNC(=O)c1csc(C)c1	22.9*	1.1	4.2	2.9	-0.5	-5.3	16.4*
COCC(=O)N[C@@H]1C[C@@H]2O[C@H](CO)CC[C@@H]2O[C@@H]1CCc1ccc(-c2ccccc2)cc1	-3.1	0.0	-10.7	0.9	-3.6	.	.
COc1cc2c(cc1NC(=O)Nc1ccc(C)cc1)oc1ccccc12	-8.2	-4.0	-24.1	-5.5	-9.9	.	.
CCCCNC(=O)c1c(N)[nH]c(C(=O)c2ccccc2)c1-c1ccc(Cl)cc1	-4.8	0.3	-8.3	-1.1	-5.7	.	.
COc1ccc(S[C@]2(C(=O)N3CCN(c4ncccn4)CC3)CC(=O)N(c3ccc(C#N)cc3)[C@@H]2c2ccc(OC)cc2)cc1	-3.9	-1.3	9.2	-0.9	5.7	.	.
COc1cc(N)c(Cl)cc1C(=O)NC1CCN(CCCOc2ccc(F)cc2)CC1OC (stereo not drawn)	4.5	-0.6	11.8	11.2*	3.5	-3.7	-0.5
CCN(CC)C(=O)c1[nH]cnc1C(=O)N[C@H](C)c1ccccc1	13.8*	0.6	-0.8	8.4	4.5	-0.2	-1.5
COC(CNC(=O)[C@H](Cc1ccccc1)NCC(=O)NC1CCCCC1)OC	1.6	.	-11.4	0.3	-6.3	.	.
SMILES	PLCb3 inh	proKLK7 act	ADAM10 inh	PLCg1 inh	ADAM17 inh	PLCg1 ctr	PLCb3 confirm
Cc1ccc(S(=O)(=O)c2ccc(Cl)cc2)cc1S(=O)(=O)NC(C)C(=O)O (stereo not drawn)	-1.9	-0.2	-12.5	10.2*	2.9	-5.6	-3.3
CC1=CCn2c(=O)c3ccccc3c(=O)n2C1	1.4	-0.2	10.8	10.7*	2.1	7.8	1.8
Cc1ccc[n+](-c2[nH]c(=O)sc2/C=N/NC(=O)c2ccccc2[O-])c1	1.2	-0.6	15.2	14.3*	8.4	2.9	-0.6
COc1ccccc1NC(=O)C/C(N)=N/OCC(=O)Nc1cccc(Cl)c1	-4.1	0.1	-13.9	-0.2	-1.0	.	.
COCCCNC(=O)C1CC(=O)N(CCc2ccc(OC)c(OC)c2)C1 (stereo not drawn)	3.0	0.1	5.2	13.7*	5.8	1.8	-0.1
Cc1ccc(C(=O)NC(=S)NNC(=O)CCN2CCOCC2)cc1	2.9	0.4	11.8	9.6*	4.7	-5.4	1.7
CCOC(=O)N1CCN(CCC(=O)Nc2ccc(C)cc2)CC1	1.4	0.0	2.2	10.9*	-1.3	-0.1	-1.6
O=C(OCC(=O)c1c[nH]c2ccccc12)c1cc(Br)ccc1O	-15.7	-2.7	-9.5	-10.6	-4.9	.	.
CCOC(=O)C1CCN(C(=O)c2ccc3c(c2)OCCO3)CC1	-7.6	-0.4	-16.8	11.9*	-2.4	-1.1	0.6
CC(C)(C)NC(=O)C(Cc1ccccc1)N1C(=O)c2ccccc2C1=O (stereo not drawn)	-6.4	-0.4	-4.5	8.0	-7.3	.	.
COc1cccc(OCc2nnc(SCC(=O)N3c4ccccc4Sc4ccc(Cl)cc43)o2)c1	4.6	0.1	8.9	8.0	6.8	.	.
Cc1ccc(NC(=O)CSc2n[nH]c(-c3ccco3)n2)c(C)c1	-11.6	-0.3	-3.1	10.4*	-5.8	0.4	-7.3
CN(c1ccc(-c2csc(NC(=O)CCCc3nc4ccccc4c(=O)[nH]3)n2)cc1)S(C)(=O)=O	-36.7	1.0	-19.7	-29.2	-7.2	.	.
COc1ccc(NC(=O)CN2CCC(C)CC2)c([N+](=O)[O-])c1	3.5	0.5	0.9	-2.8	-1.7	.	.
O=S(=O)(Nc1nc2ccccc2s1)c1cc(F)ccc1F	-0.8	0.0	9.7	9.5*	2.0	-6.6	-3.2
COc1ccc(C2SCC(=O)N2CCCN(C)C)cc1 (stereo not drawn)	13.2*	-0.7	5.5	8.2	5.0	-5.3	0.0
C=CCOC(=O)CN1C(=O)c2ccccc2C1=O	11.6*	0.8	13.1	9.2	5.3	1.9	3.5
CCCCCCCCCCOC(=O)Cn1c(COc2ccc(Cl)cc2)[n+](C)c2ccccc21	-2.5	-0.8	10.7	12.6*	-1.2	7.2	2.4
CCOc1c(Cl)cc(CNCC(O)c2ccccc2)cc1OC (stereo not drawn)	2.1	0.3	3.1	10.6*	2.3	2.4	5.3
COC(=O)c1c(NC(=O)Cn2nc(C(F)F)cc2C(F)F)sc(C)c1C	0.2	-0.1	12.9	2.1	3.1	.	.
CC(NC(=O)CCSCc1ccccc1F)c1ccccc1 (stereo not drawn)	-2.2	0.0	3.6	5.3	0.9	.	.
Brc1ccc(C2=Nn3cnnc3SC2)cc1	0.3	0.8	-3.8	2.6	-2.8	.	.
Nc1nonc1-c1nc2ccccc2n1Cc1ccc(Cl)cc1	-5.8	-0.2	-2.4	10.6*	-3.4	-8.3	-6.4
